Measured values from PubChem BioAssay (NCATS).
Records with an inconclusive call do not appear. Unmarked numbers belong to inactive results. Calls of active or inactive are those of the source. The call rests on the fitted dose curve; in most records, active means well fitted inhibition curve with a large enough effect; inconclusive means small, poorly fitted or top-dose-only effect; inactive means no such curve, though single readings can be large or run the other way. Where a SMILES comes first, the peptide text is derived from it. The star is where a group is joined. Hexanoyl = CCCCCC(=O)*

Tested on: Zika virus NS2B-NS3 protease (unlinked complex)
Assay: Primary screen GU Rhodamine qHTS for Zika virus inhibitors: Unlinked NS2B-NS3 protease assay (AID 1347159); further: nearly all actives have a fitted effect of over 60% in size
Conditions: Recombinant ZIKV NS2B-NS3 protease, Rhodamine110 substrate fluorescence; series mostly up to 107 µM; activity change, negative = inhibition: at the top concentration
Method in brief: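 Percent inhibition came from the 15-min rise in Rhodamine110 fluorescence (1.5 microM substrate, ~15% conversion), normalized to no-inhibitor and no-enzyme wells and Hill-fitted. Unlinked protease, 25 nM, pH 8.0 Tris buffer; compounds up to 114 microM, 15-min preincubation.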
On the % scale 0 is the no-effect control and ±100 the full control effect; potency means the concentration at half of the fitted maximal effect.

Compound | Potency | activity change, negative = inhibition
CC1(C(=O)O)CCCC2(C)C3CC4C5CC3(CCC12)CC45C (configuration not stated) | 10 µM (active) | –
COc1ccc(-n2c(SCC#N)nc3sc4c(c3c2=O)CCCC4)cc1 | – | 0.221%
C=CC(C)(O)CC/C=C(\C)COC1O[C@H](CO)[C@@H](O)[C@H](O)[C@H]1O (some centres not stated) | 12.6 µM (active) | –
Cn1cc(-c2c[nH]c3ncnc(N4CCOCC4)c23)cn1 | – | 25.4%
COc1cccc(C)c1C(=O)O[C@@H]1C[C@H](O[C@H]2[C@H](O)C[C@H](O[C@@H]3CCC[C@H]4[C@H]3C=C[C@@H]3CCCC/C=C/[C@H]5C=C(C(=O)O)[C@@H](C)C[C@@]56OC(=O)C(=C6O)OC(=O)[C@@]34C)O[C@@H]2C)O[C@H](C)[C@H]1O | – | -28.3% [at 32.5 µM]
CCCCCC(=O)N1CCC[C@H]1C(=O)N[C@@H](Cc1ccc(O)cc1)C(=O)OC (Hexanoyl-Pro-Tyr-OMe) | – | 3.92%
COc1ccc(-c2ccn(CC[C@](C)(C(=O)NO)S(C)(=O)=O)c(=O)c2)c(F)c1 | – | -18.5%
